Experimental data published in PubChem BioAssay AID1159580 (chemical genetic matrix, 2015).
Where “and” joins values, the source holds several entries; their conditions need not be identical. Identical values can stand only once. Out of some 5,500 compounds screened, about 2,000 (36%) were called active. Another 18% or so got no clear call; they are omitted. No stated cut-off is given here; in the data, active means normalized growth mostly below about 0.91 (no sharp cut-off); inconclusive means no clear call, values can overlap the other calls; inactive means mostly above about 0.92. The list shows a part of the results.

Test: chemical genetic growth profiling, strain panel (AID 1159580);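 further: tested at 20 µM; growth read once vehicle control cultures reached saturation at 30 °C; 1 = growth at the plate median or of vehicle wells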
Conditions: S. cerevisiae deletion strains, growth OD

**Q.** For `C#CCCCCCCCCCCCC(O)CC(O)CO` (configuration not stated), which normalized growth (locus YAL013W, strain DEP1, stronger effect = lower value) is on record?
**A.** 1 (inactive)

**Q.** What about the normalized growth (locus YAL021C, strain ccr4, stronger effect = lower value) of the same compound?
**A.** 0.979 (inactive)

**Q.** And the normalized growth (locus YAL026C, strain drs2, stronger effect = lower value)?
**A.** 0.992 (inactive)

**Q.** And the normalized growth (locus YAL030W, strain snc1, stronger effect = lower value)?
**A.** 0.99 (inactive)

**Q.** And the normalized growth (locus YBL061C, strain skt5, stronger effect = lower value)?
**A.** 0.987 (inactive)

**Q.** What about the normalized growth (locus YBR009C, strain hhf1, stronger effect = lower value) of the same compound?
**A.** 0.991 (inactive)

**Q.** What about the normalized growth (locus YBR021W, strain FUR4, stronger effect = lower value) of the same compound?
**A.** 0.974 (inactive)

**Q.** What about the normalized growth (locus YBR023C, strain chs3, stronger effect = lower value) of the same compound?
**A.** 0.983 (inactive)

**Q.** And the normalized growth (locus YBR171W, strain sec66, stronger effect = lower value)?
**A.** 0.999 (inactive)

**Q.** And the normalized growth (locus YBR229C, strain ROT2, stronger effect = lower value)?
**A.** 1 (inactive)

**Q.** And the normalized growth (locus YBR231C, strain swc5, stronger effect = lower value)?
**A.** 0.993 (inactive)

**Q.** And the normalized growth (locus YBR279W, strain paf1, stronger effect = lower value)?
**A.** 0.995 (inactive)

**Q.** And the normalized growth (locus YCL011C, strain gbp2, stronger effect = lower value)?
**A.** 0.988 (inactive)

**Q.** What about the normalized growth (locus YCL016C, strain dcc1, stronger effect = lower value) of the same compound?
**A.** 0.97 (inactive)

**Q.** And the normalized growth (locus YCL029C, strain bik1, stronger effect = lower value)?
**A.** 1.01 (inactive)

**Q.** What about the normalized growth (locus YCL061C, strain MRC1, stronger effect = lower value) of the same compound?
**A.** 0.979 (inactive)

**Q.** And the normalized growth (locus YCL069W, strain vba3, stronger effect = lower value)?
**A.** 0.992 (inactive)

**Q.** And the normalized growth (locus YCR088W, strain abp1, stronger effect = lower value)?
**A.** 0.985 (inactive)

**Q.** What about the normalized growth (locus YDL005C, strain med2, stronger effect = lower value) of the same compound?
**A.** 0.974 (inactive)

**Q.** And the normalized growth (locus YDL035C, strain GPR1, stronger effect = lower value)?
**A.** 0.984 (inactive)

**Q.** What about the normalized growth (locus YDL040C, strain nat1, stronger effect = lower value) of the same compound?
**A.** 0.988 (inactive)

**Q.** What about the normalized growth (locus YDL074C, strain BRE1, stronger effect = lower value) of the same compound?
**A.** 0.988 (inactive)

**Q.** What about the normalized growth (locus YDL101C, strain DUN1, stronger effect = lower value) of the same compound?
**A.** 1.01 (inactive)

**Q.** And the normalized growth (locus YDL134C, strain PPH21, stronger effect = lower value)?
**A.** 0.995 (inactive)

**Q.** And the normalized growth (locus YDL185W, strain tfp1, stronger effect = lower value)?
**A.** 1.01 (inactive)

**Q.** And the normalized growth (locus YDL192W, strain arf1, stronger effect = lower value)?
**A.** 1 (inactive)

**Q.** What about the normalized growth (locus YDR001C, strain nth1, stronger effect = lower value) of the same compound?
**A.** 0.982 (inactive)

**Q.** And the normalized growth (locus YDR069C, strain doa4, stronger effect = lower value)?
**A.** 0.994 (inactive)

**Q.** What about the normalized growth (locus YDR101C, strain arx1, stronger effect = lower value) of the same compound?
**A.** 0.987 (inactive)

**Q.** And the normalized growth (locus YDR137W, strain rgp1, stronger effect = lower value)?
**A.** 0.986 (inactive)

**Q.** What about the normalized growth (locus YDR150W, strain NUM1, stronger effect = lower value) of the same compound?
**A.** 0.999 (inactive)

**Q.** What about the normalized growth (locus YDR159W, strain sac3, stronger effect = lower value) of the same compound?
**A.** 1 (inactive)

**Q.** And the normalized growth (locus YDR162C, strain NBP2, stronger effect = lower value)?
**A.** 1.03 (inactive)

**Q.** What about the normalized growth (locus YDR195W, strain ref2) of the same compound?
**A.** 0.986 (inactive)

**Q.** And the normalized growth (locus YDR297W, strain sur2, stronger effect = lower value)?
**A.** 0.988 (inactive)

**Q.** What about the normalized growth (locus YDR318W, strain mcm21, stronger effect = lower value) of the same compound?
**A.** 1.01 (inactive)

**Q.** What about the normalized growth (locus YDR334W, strain swr1, stronger effect = lower value) of the same compound?
**A.** 0.991 (inactive)

**Q.** What about the normalized growth (locus YDR335W, strain msn5, stronger effect = lower value) of the same compound?
**A.** 0.988 (inactive)

**Q.** What about the normalized growth (locus YDR388W, stronger effect = lower value) of the same compound?
**A.** 0.999 (inactive)

**Q.** What about the normalized growth (locus YDR392W, strain spt3, stronger effect = lower value) of the same compound?
**A.** 0.877 (inactive)

**Q.** And the normalized growth (locus YDR502C, strain sam2, stronger effect = lower value)?
**A.** 1 (inactive)

**Q.** What about the normalized growth (locus YEL003W, strain gim4, stronger effect = lower value) of the same compound?
**A.** 0.98 (inactive)

**Q.** What about the normalized growth (locus YEL037C, strain rad23, stronger effect = lower value) of the same compound?
**A.** 0.995 (inactive)

**Q.** And the normalized growth (locus YEL061C, strain CIN8 (second series), stronger effect = lower value)?
**A.** 0.986 (inactive)

**Q.** And the normalized growth (locus YEL061C, strain CIN8, stronger effect = lower value)?
**A.** 0.997 (inactive)

**Q.** And the normalized growth (locus YER015W, strain faa2, stronger effect = lower value)?
**A.** 0.972 (inactive)

**Q.** What about the normalized growth (locus YER016W, strain bim1, stronger effect = lower value) of the same compound?
**A.** 0.989 (inactive)

**Q.** And the normalized growth (locus YER110C, stronger effect = lower value)?
**A.** 1 (inactive)

**Q.** And the normalized growth (locus YER111C, strain swi4, stronger effect = lower value)?
**A.** 0.971 (inactive)

**Q.** What about the normalized growth (locus YER155C, strain BEM2 (second series), stronger effect = lower value) of the same compound?
**A.** 0.953 (inactive)

**Q.** What about the normalized growth (locus YER155C, strain BEM2, stronger effect = lower value) of the same compound?
**A.** 1.01 (inactive)

**Q.** And the normalized growth (locus YER167W, strain BCK2, stronger effect = lower value)?
**A.** 0.998 (inactive)

**Q.** What about the normalized growth (locus YFR010W, strain ubp6, stronger effect = lower value) of the same compound?
**A.** 0.993 (inactive)

**Q.** And the normalized growth (locus YGL078C, strain dbp3, stronger effect = lower value)?
**A.** 1.02 (inactive)

**Q.** And the normalized growth (locus YGL086W, strain mad1, stronger effect = lower value)?
**A.** 1.01 (inactive)

**Q.** And the normalized growth (locus YGL167C, strain pmr1, stronger effect = lower value)?
**A.** 0.983 (inactive)

**Q.** What about the normalized growth (locus YGL173C, strain kem1, stronger effect = lower value) of the same compound?
**A.** 0.983 (inactive)

**Q.** What about the normalized growth (locus YGL227W, strain vid30, stronger effect = lower value) of the same compound?
**A.** 0.993 (inactive)

**Q.** What about the normalized growth (locus YGL240W, strain doc1, stronger effect = lower value) of the same compound?
**A.** 1 (inactive)

**Q.** And the normalized growth (locus YGL248W, strain PDE1, stronger effect = lower value)?
**A.** 0.997 (inactive)

**Q.** What about the normalized growth (locus YGL253W, strain hxk2, stronger effect = lower value) of the same compound?
**A.** 0.991 (inactive)

**Q.** And the normalized growth (locus YGR078C, strain PAC10, stronger effect = lower value)?
**A.** 0.981 (inactive)

**Q.** What about the normalized growth (locus YGR135W, strain pre9, stronger effect = lower value) of the same compound?
**A.** 0.992 (inactive)

**Q.** And the normalized growth (locus YGR229C, strain SMI1, stronger effect = lower value)?
**A.** 1.07 (inactive)

**Q.** And the normalized growth (locus YGR252W, strain gcn5, stronger effect = lower value)?
**A.** 0.993 (inactive)

**Q.** What about the normalized growth (locus YHR013C, strain ard1, stronger effect = lower value) of the same compound?
**A.** 0.939 (inactive)

**Q.** What about the normalized growth (locus YHR027C, strain rpn1, stronger effect = lower value) of the same compound?
**A.** 0.984 (inactive)

**Q.** What about the normalized growth (locus YHR030C, strain SLT2, stronger effect = lower value) of the same compound?
**A.** 0.999 (inactive) and 0.85 (active)

**Q.** And the normalized growth (locus YHR079C, strain IRE1 (second series), stronger effect = lower value)?
**A.** 1 (inactive)

**Q.** And the normalized growth (locus YHR079C, strain IRE1, stronger effect = lower value)?
**A.** 0.782 (active)

**Q.** What about the normalized growth (locus YHR094C, strain hxt1, stronger effect = lower value) of the same compound?
**A.** 1.01 (inactive)

**Q.** And the normalized growth (locus YHR129C, strain ARP1, stronger effect = lower value)?
**A.** 0.996 (inactive)

**Q.** What about the normalized growth (locus YHR142W, strain chs7, stronger effect = lower value) of the same compound?
**A.** 0.96 (inactive)

**Q.** And the normalized growth (locus YHR200W, strain rpn10, stronger effect = lower value)?
**A.** 1.01 (inactive)

**Q.** What about the normalized growth (locus YIL066C, strain RNR3, stronger effect = lower value) of the same compound?
**A.** 0.983 (inactive)

**Q.** What about the normalized growth (locus YIL073C, strain SPO22, stronger effect = lower value) of the same compound?
**A.** 1.03 (inactive)

**Q.** What about the normalized growth (locus YIL125W, strain kgd1, stronger effect = lower value) of the same compound?
**A.** 1.03 (inactive)

**Q.** And the normalized growth (locus YIR030C, strain dcg1, stronger effect = lower value)?
**A.** 1 (inactive)

**Q.** And the normalized growth (locus YJL092W, strain hpr5, stronger effect = lower value)?
**A.** 0.98 (inactive)

**Q.** What about the normalized growth (locus YJL095W, strain BCK1 (second series), stronger effect = lower value) of the same compound?
**A.** 0.985 (inactive)

**Q.** And the normalized growth (locus YJL095W, strain BCK1, stronger effect = lower value)?
**A.** 1.03 (inactive) and 0.819 (active)

**Q.** And the normalized growth (locus YJL115W, strain asf1, stronger effect = lower value)?
**A.** 0.968 (inactive)

**Q.** What about the normalized growth (locus YJL129C, strain trk1, stronger effect = lower value) of the same compound?
**A.** 0.963 (inactive)

**Q.** And the normalized growth (locus YJL134W, strain LCB3, stronger effect = lower value)?
**A.** 1.03 (inactive)

**Q.** And the normalized growth (locus YJL154C, strain vps35, stronger effect = lower value)?
**A.** 0.976 (inactive)

**Q.** And the normalized growth (locus YJL164C, strain tpk1, stronger effect = lower value)?
**A.** 0.982 (inactive)

**Q.** What about the normalized growth (locus YJL166W, strain qcr8, stronger effect = lower value) of the same compound?
**A.** 0.98 (inactive)

**Q.** And the normalized growth (locus YJL168C, strain set2, stronger effect = lower value)?
**A.** 1.01 (inactive)

**Q.** And the normalized growth (locus YJL187C, strain SWE1 (second series), stronger effect = lower value)?
**A.** 0.992 (inactive)

**Q.** And the normalized growth (locus YJL187C, strain SWE1, stronger effect = lower value)?
**A.** 0.979 (inactive)

**Q.** And the normalized growth (locus YJR043C, strain POL32, stronger effect = lower value)?
**A.** 0.989 (inactive)

**Q.** And the normalized growth (locus YJR066W, strain TOR1, stronger effect = lower value)?
**A.** 0.835 (inactive)
